# S2 tox: Viability Counterscreen for Primary qHTS for Inhibitors of ATXN expression. S2 cells (HEK-293 line with an ATXN2-luciferase reporter) viability, CellTiter-Fluor protease fluorescence, 24 h. Potency, µM (titrated, usually from 56.7 µM), hits mostly cytotoxic. 0.49% of 400,000 active; note: potency is the fitted concentration of half-maximal effect; nearly all actives have a fitted effect of over 40% in size
# IL-1B inflam inh: qHTS for Inhibitors of Inflammasome Signaling: IL-1-beta AlphaLISA Primary Screen; THP-1 LPS/ATP IL-1B secretion, AlphaLISA, 16 h; stronger effect = lower value; activity change, % at 57.5 µM; 4.7% of 360,000 active; in the data active = activity change below about -50%; inconclusive = mostly about -30% to -49%; note: % is set by controls: 0 for no effect and ±100 for the full control effect
#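 Secreted IL-1B measured by AlphaLISA bead assay after 16 h compound exposure of THP-1 cells; compounds (final up to 57.5 uM) added 1 h before LPS (250 ng/mL) and ATP (1.25 mM) stimulation; lower signal means less secretion.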
# ATXN2 expr inh: Primary qHTS for Inhibitors of ATXN expression | HEK-293 ATXN2-luciferase reporter, luminescence, 24 h | Potency, µM (highest dose often 57 µM), inactives show top-dose activity change, negative = inhibition, usual class: inhibitors | 0.72% of 360,000 active | AID 1745845, 2022; note: potency is the fitted concentration of half-maximal effect; % is set by controls: 0 for no effect and ±100 for the full control effect; nearly all actives have a fitted effect of over 55% in size
#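 qHTS (up to 57 uM final) was run with 24 h compound exposure of reporter cells at 37 °C. Each well was multiplexed: SteadyGlo luminescence measured ATXN2-luciferase expression after a fluorogenic Gly-Phe-AFC viability readout (25 uM final).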
# USP1-UAF1 inh: Inhibitors of USP1/UAF1: Primary Screen | AID 743255, 2014 | Potency, µM (top dose mostly 57.1 µM), without a hit: top-dose activity change, negative = inhibition, usual class: inhibitors | 0.23% of 390,000 active | Ubiquitin carboxyl-terminal hydrolase 1 (Homo sapiens), O94782 | recombinant USP1/UAF1, Ub-Rhodamine cleavage fluorescence; note: potency is the fitted concentration of half-maximal effect; % is set by controls: 0 for no effect and ±100 for the full control effect; nearly all actives have a fitted effect of over 60% in size
#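 In this screen, compounds sit with the deubiquitinase complex (1nM) for 15 min at room temperature before Ub-Rho is added at 150nM final. Fluorescence rise is then followed for 6 reads every 60 seconds.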
# USP2a block: qHTS Assay for Inhibitors of Ubiquitin-specific Protease USP2a Using CHOP2 as the Reporter; USP2 core, Ub-CHOP2 coupled fluorogenic reporter, 485/531; Potency, µM (highest dose often 38.3 µM), for the others: top-dose activity change, negative = inhibition, usual class: inhibitors; AID 463254, 2010; 0.01% of 330,000 active; Ubiquitin carboxyl-terminal hydrolase 2 (Homo sapiens), O75604;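 note: potency is the fitted concentration of half-maximal effect; plate controls were DMSO wells for no effect and full inhibition by NEM control for full effect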
# Target sequence (O75604 whole entry, looked up): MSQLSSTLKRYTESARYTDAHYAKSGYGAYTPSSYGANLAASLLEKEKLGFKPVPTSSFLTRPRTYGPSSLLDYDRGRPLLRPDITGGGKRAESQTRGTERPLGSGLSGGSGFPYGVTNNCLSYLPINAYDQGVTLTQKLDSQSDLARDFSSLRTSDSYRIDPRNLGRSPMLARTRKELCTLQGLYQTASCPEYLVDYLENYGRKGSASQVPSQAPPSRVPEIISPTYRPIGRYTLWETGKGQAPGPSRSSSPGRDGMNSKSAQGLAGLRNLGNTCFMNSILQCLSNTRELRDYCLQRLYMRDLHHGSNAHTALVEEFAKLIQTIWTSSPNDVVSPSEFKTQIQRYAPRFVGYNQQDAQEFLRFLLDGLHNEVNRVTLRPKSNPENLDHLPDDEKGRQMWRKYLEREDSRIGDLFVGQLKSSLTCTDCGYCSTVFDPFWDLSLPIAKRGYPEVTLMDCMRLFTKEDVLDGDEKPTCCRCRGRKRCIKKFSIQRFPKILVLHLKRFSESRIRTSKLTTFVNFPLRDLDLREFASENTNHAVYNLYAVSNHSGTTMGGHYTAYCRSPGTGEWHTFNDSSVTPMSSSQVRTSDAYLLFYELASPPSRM
#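 Deubiquitinase activity read as fluorescence (485/531 nm) after Ub-CHOP2 cleavage activates the enterokinase reporter on its substrate; USP2 core 10nM, Ub-CHOP2 and substrate 25nM each, 30min compound preincubation then 60min RT; data normalized to NEM, curves fitted.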
# * hit, by the source's call; i = inactive; ? = inconclusive; . = no result shown; [ ] = dose if it differs, or a comment. In the library only some 4.8% were active in any assay of this set; here they are far more common. Unless noted, calls come from the whole dose curve; as a rule, active = well fitted curve in the direction sought with a large enough effect; inconclusive = small, poorly fitted or top-dose-only effect, or another doubt; inactive = no such curve, though single readings can be large; an effect the other way counts as inactive or inconclusive.
SMILES,S2 tox,IL-1B inflam inh,ATXN2 expr inh,USP1-UAF1 inh,USP2a block
O=C(NCCC(c1ccccc1)c1ccccc1)c1cccs1,i,-56.5*,-8.5%,-20.6%,-1.0%
CCOCCn1c(C2CCN(CCc3ccc(C(C)(C)C(=O)O)cc3)CC2)nc2ccccc21,i,.,-0.5%,.,.
Cc1cc(C2=NNC(=NCCc3ccccc3)SC2)c(C)n1CC1CCCO1 (stereo not drawn),i,-76.7*,80.2%,-17.6%,-9.0%
Cc1cc(-c2nnc3n2N=C(c2ccc(-c4ccccc4)cc2)CS3)n[nH]1,?,-62.4*,?,-10.0%,?
C/C(=N\O)c1ccc(Cl)cc1Cl,i,-2.5,-10.1%,-16.4%,5.6%
CCOc1ccc(S(=O)(=O)N2CCC(C(=O)N3CCCCCC3)CC2)cc1C,i,-52.0*,-18.3%,-12.1%,-0.6%
Cc1cc(O)c(C(C)C)cc1NC(=O)Nc1cc(Cl)ccc1Cl,i,25.1,8.5%,-10.9%,.
Cc1ccc2nc(N/N=C/c3ccco3)cc(C)c2c1,i,-55.9*,-29.1%,-20.6%,4.9%
Cc1ccc(NC(=O)NCC(c2ccccc2)N(C)C)cc1 (stereo not drawn),i,-4.5,37.3%,-18.9%,2.7%
COC(=O)[C@@H]1CCCN1C(=O)c1c(OC)cc(=O)n2c1CCN(Cc1ccc3cccnc3c1)CC2,i,.,.,.,.
COc1ccccc1C(CNC(=O)c1cccc(S(=O)(=O)N2c3ccccc3CC2C)c1)N(C)C (stereo not drawn),i,-53.9*,-18.2%,-8.9%,.
C#CCOCCOCCOCCNc1nc(N2CCN(C(=O)CCCCCCCCCCNC(=O)[C@H](CCCCN)n3cc(CCCC(=O)O)nn3)CC2)nc(N2CCN(C(=O)CCCCCCCCCCNC(=O)[C@H](CCCN=C(N)N)n3cc(C[C@@H](C)CC)nn3)CC2)n1,28.2µM*,-73.3*,?,-25.7%,?
O=C(CSC1=NCCN1)NC(c1ccccc1)c1ccccc1,.,-105.1*,-24.2%,-13.3%,9.0%
COc1ccc(OC)c(/C=C/C(=O)OCC(=O)NCc2cccs2)c1,?,18.1,-11.0%,-16.5%,0.0%
COc1cccc(NC(=O)NC(=O)c2c(C)cc(Cl)nc2Cl)c1,i,23.3,-11.1%,-20.2%,-0.9%
CC(=O)Nc1ccc(CN(C)CC2CCCN(CCc3cccc(C(F)(F)F)c3)C2)cc1 (stereo not drawn),i,-69.2*,-15.0%,-13.4%,-0.5%
Cc1ccc2c(C(=O)N3CCN(c4ccccc4)CC3)cc(-c3cccnc3)nc2c1C,i,-63.6*,-14.7%,-11.4%,-0.8%
C[C@H]1CN([C@@H](C)CO)C(=O)c2cccc(NC(=O)Nc3ccc(C(F)(F)F)cc3)c2O[C@@H]1CN(C)S(=O)(=O)c1ccc(Cl)cc1,.,?,?,-24.5%,-6.1%
NC(=O)c1ccc[n+]([C@@H]2O[C@H](COP(=O)([O-])OP(=O)(O)OC[C@H]3O[C@@H](n4cnc5c(N)ncnc54)[C@H](O)[C@@H]3O)[C@@H](O)[C@H]2O)c1,i,.,.,.,.
CCSc1ncc(Cl)c(C(=O)Nc2ccc(S(=O)(=O)N(C)c3ccccc3)cc2)n1,i,.,-4.0%,-14.0%,.
CC1NC(=O)NC1CCCCCC(=O)Nc1ccc(F)c(Cl)c1 (stereo not drawn),i,-115.7*,.,3.5%,-2.5%
Cc1cc(Cl)ccc1OCCSc1nnc(-c2cccs2)o1,i,.,-8.1%,-15.8%,.
COCCn1c(SCC(=O)Nc2ccccc2)nnc1-c1ccoc1C,i,-15.4,-7.3%,-13.5%,0.0%
COC(=O)c1ccc(NC(=O)CSc2cn(CC(=O)N3CCCCC3)c3ccccc23)cc1,.,.,.,-23.5%,.
Cc1nnc(SCC(=O)N/N=C/c2cn(-c3ccccc3)nc2-c2ccccc2)n1-c1ccccc1,?,-78.4*,-5.8%,-23.6%,-3.7%
SMILES,S2 tox,IL-1B inflam inh,ATXN2 expr inh,USP1-UAF1 inh,USP2a block
O=C(Nc1cccc(NC(=O)c2cccnc2)c1)c1ccccc1,i,2.8,-6.7%,-3.9%,2.3%
Cn1c(=O)c2nc(NCc3ccccc3)cnc2n(C)c1=O,.,8.3,-10.4%,-11.3%,0.7%
Cc1cc2c(ccc3[nH]onc32)n1,i,-60.2*,-3.3%,2.1%,1.2%
O=C(NCCCNc1ccc([N+](=O)[O-])cc1)C(F)(F)F,i,-4.8,24.1%,-10.3%,2.4%
COc1cc(NC(=O)Nc2ccccc2OC)c(OC)cc1NC(=O)CN1CCCCC1,i,-4.3,5.4%,?,0.9%
Cc1cc([C@@H](C)Nc2ccccc2C(=O)O)c2nc(N3CCOCC3)cc(=O)n2c1,.,.,-3.9%[116 µM],.,.
COc1ccc(CCNC(=O)CN(c2ccccc2OC)S(=O)(=O)c2ccc(C)cc2)cc1,?,-51.2*,?,-23.9%,-8.8%
CCn1ccnc1CN(C)C(=O)C1CCC(=O)N(Cc2cccc(F)c2)C1 (stereo not drawn),i,11.0,-5.3%,-8.2%,-0.7%
COc1ccccc1C(=O)NCC1(c2ccccc2)CCCC1,i,-76.9*,-13.4%[11.3 µM],-2.4%,2.4%
CCOc1ccccc1C(=O)Nc1cc2c(cc1N1CCCC1)n(CC)c(=O)n2CC,14.1µM*,-10.1,.,-18.7%,0.0%
NS(=O)(=O)c1ccc(CCNC(=O)c2coc3ccccc3c2=O)cc1,i,20.1,-4.1%,-13.0%,-1.4%
CCc1cccc(CC)c1-n1c(SCC(=O)N2CCc3ccccc3C2)nnc1-c1cccnc1,i,-57.8*,?,-26.5%,-0.9%
Brc1ccc(-c2nn3c(-c4ccccn4)nnc3s2)o1,i,-50.6*,4.7%,-11.9%,-1.2%
O=C(N/N=C/c1ccc(O)cc1)c1cccc(C(F)(F)F)c1,i,-8.1,-15.4%,-11.2%,0.1%
Cc1ccccc1OCC(=O)N/N=C/c1ccc([N+](=O)[O-])o1,?,7.6,.,-5.6%,1.8%
COc1ccc(C2CC(c3cccs3)n3nc(N)nc3N2)cc1 (stereo not drawn),i,-58.6*,5.5%,-9.0%,-4.8%
O=C(CCN1CCc2ccccc2C(c2ccccc2)C1)c1ccc2c(c1)OCCO2 (stereo not drawn),i,-20.2,?,-20.7%,-6.6%
Cn1c(=O)c2[nH]c(CCCCCCCCc3nc4ccccc4[nH]3)nc2n(C)c1=O,?,-59.9*,-37.4%,-18.7%,.
Cc1cc([N+](=O)[O-])ccc1NC(=O)c1cncc(Br)c1,i,-66.6*,5.7%,-20.4%,3.6%
CCNC(=O)C1(C)CCN(C(=O)c2c(F)cccc2F)C1 (stereo not drawn),i,28.3,9.6%,.,.
Cc1ccc(CNC(=O)CCCCCn2c(=O)c3sccc3n(CC(=O)Nc3ccc(C)c(F)c3)c2=O)cc1,i,.,1.4%,-14.3%,.
CCC(C)Sc1cc(-c2nc3ccc(C)cn3c2NCc2ccccc2)ccc1OC (stereo not drawn),10µM*,-101.6*,17.8µM*,-12.7%,.
Cc1coc2c(C)c3oc(=O)c(CCC(=O)NCCCn4ccnc4)c(C)c3cc12,i,?,-0.3%,-20.2%,-1.3%
COc1ccc2c(-c3ccccc3)cc(SCC(=O)N(C)C)nc2c1,i,-68.3*,-15.0%,-13.2%,-0.4%

# Bioassay records deposited in PubChem by National Center for Advancing Translational Sciences (NCATS).
